Structures are written as SMILES. Screen size: about 1,500 compounds; about 460 (31%) were called active. About 1% were inconclusive and are not listed. A selection follows. Entries with a potency or affinity are not part of this list. A number with no mark means an inactive call.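 How the source made its calls: active means curve reaches 40% activation over neutral controls at an AC40 no higher than the top valid tested concentration; inconclusive means no clear call, values can overlap the other calls; inactive means signal moving opposite to the expected increase, and the rest.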

The assay can be described thus: activators of glucose-dependent insulin secretion, dose response, cell-based, INS-1E, Gaussia luciferase, luminescence, cherry-pick, set 2 (AID 977607).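 Further: 0% = median of the plate neutral control wells.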 Conditions: INS-1E GLuc insulin secretion reporter, 2-3 h, active compounds read high; at 35 µM, 100% = signal doubled over neutral wells unless noted.
In the case of `O=C(Nc1ccc(F)cc1)C1COc2ccccc2O1` (configuration not stated), the max activation was -26.7%.
The result for `Cc1ccc(CS(=O)Cc2ccc(C(=O)NCc3ccccc3)o2)cc1` (configuration not stated) reads 8.81% [at 1.2 µM, 100% = signal doubled over neutral wells]; that for `Clc1ccc(OCCn2ccnc2)c(Cl)c1`, 53.2%; that for `COc1ccc(/C=C/c2noc(-c3ccccc3OC(C)=O)n2)cc1`, -25.1%.
The result for `O=C(COc1cccc2c1CCNC2=O)NC1CCCCC1` reads -23.7% [at 1.2 µM, 100% = signal doubled over neutral wells]; that for `CCCCOc1ccc(C2=NNC(=O)CC2)cc1`, -15.4% [at 3.8 µM, 100% = signal doubled over neutral wells]; that for `COCCNc1nc(N2CCCCC2)c2cnn(C)c2n1`, -16.6% [at 0.42 µM, 100% = signal doubled over neutral wells].
As to `Cc1c(P(=S)(c2ccccc2)c2ccccc2)[n+]2ccccc2n1C/C=C/c1ccccc1`, the max activation was -32.8%.
As to `O=C(Nc1ccc(C(=O)N2CCCC2)cc1)c1cccc(C(F)(F)F)c1`, the max activation was -13% [at 0.015 µM, 100% = signal doubled over neutral wells].
The result for `O=c1[nH]c2ccccc2nc1-c1nnnn1C1CCCC1` reads -11.7%.
The result for `COc1ccc(CN2CCOC2=O)cc1OC` reads -24.4% [at 0.046 µM, 100% = signal doubled over neutral wells]; that for `COc1ccc(-c2nc(N)ncc2-c2ccc(OC)c(OC)c2)c(O)c1`, -26.8% [at 0.046 µM, 100% = signal doubled over neutral wells].
The result for `COc1ccc(CNC(=O)CCn2c(=O)oc3ccccc32)c(OC)c1` reads -18.2% [at 3.8 µM, 100% = signal doubled over neutral wells].
As for `O=C([C@H]1O[C@@H](n2ccc(=O)[nH]c2=O)[C@H](O)[C@@H]1O)N1CCN(c2ccc(Cl)cn2)CC1`, the max activation was -17.9% [at 1.2 µM, 100% = signal doubled over neutral wells].
The result for `CS(=O)(=O)N1CCCCC1c1cc(C(=O)Nc2cccc(C#N)c2)no1` (configuration not stated) reads -20.8% [at 0.135 µM, 100% = signal doubled over neutral wells]; that for `COc1ccc(C2=NOC(C(=O)Nc3cccnc3)C2)cc1OC` (configuration not stated), 36.7% [at 11 µM, 100% = signal doubled over neutral wells]; that for `COc1ccc(-c2noc(CCC(=O)Nc3cccnc3)n2)cc1OC`, 10.9%.
The result for `CCC(CC)NC(=O)c1ccccc1Oc1ccccc1` reads -14.5% [at 0.046 µM, 100% = signal doubled over neutral wells].
On to `CC(=O)c1ccc2c(c1)N(Cc1ccccc1)C(=O)C(C)S2` (configuration not stated), for which the max activation was -15.7% [at 3.8 µM, 100% = signal doubled over neutral wells].
`CC(C)(C)c1ccc(C#C[C@@H]2C=C[C@H]3OC(=O)CC/C=C/CCC(=O)OC[C@H]3O2)cc1`: the max activation is -35.6% [at 3.8 µM, 100% = signal doubled over neutral wells].
The result for `CCOC(=O)C1=C(COC(=O)c2cccs2)NC(=O)NC1C` (configuration not stated) reads 39.2% [at 11 µM, 100% = signal doubled over neutral wells].
The result for `Cc1ccc(C2(C)NC(=O)N(CC(=O)Nc3ccc(-c4nc5ccc(C)cc5s4)cc3)C2=O)cc1` (configuration not stated) reads -34.8%; that for `Cc1ccc2sc(-c3ccc(NC(=O)c4cc(-n5cnnc5)ccc4Cl)cc3)nc2c1`, 38.9%.
`Cc1c(Cc2ccccc2)sc(NC(=O)c2ccco2)c1C(N)=O`: the max activation is -16.3% [at 0.015 µM, 100% = signal doubled over neutral wells].
The result for `Cc1ccnc(NC(=O)CNC(=O)c2ccco2)c1` reads -26.8% [at 3.8 µM, 100% = signal doubled over neutral wells].
As for `COc1ccc(-c2c(NC(=O)c3ccco3)oc3ccc(Cl)cc3c2=O)cc1`, the max activation is -15.5% [at 0.42 µM, 100% = signal doubled over neutral wells].
The result for `CCOc1cc(NC(=O)c2ccco2)c(OCC)cc1NC(=O)c1cc(OC)c(OC)c(OC)c1` reads 33.6%.
Turning to `CN(C)CCNc1ncnc2oc(-c3ccccc3)c(-c3ccccc3)c12`, the max activation is -17.7% [at 0.0016 µM, 100% = signal doubled over neutral wells].
The result for `CCOC(=O)C1CCCN(C(=O)c2ccccc2OC(F)(F)F)CC1` (configuration not stated) reads -23.6% [at 0.0016 µM, 100% = signal doubled over neutral wells].
The result for `CCOc1cc(/C=N/NC(=O)CCn2nnc3ccccc32)ccc1O` reads 23.5%; that for `CCOc1ccccc1OCCC(=O)NNC(=O)Cn1nc(C)cc1C`, -16% [at 0.005 µM, 100% = signal doubled over neutral wells].
As to `CCn1nnc(NC(=O)c2sc3ccccc3c2Cl)n1`, the max activation was -17.8% [at 3.8 µM, 100% = signal doubled over neutral wells].
The result for `Cc1c(NC(=S)NC(=O)c2sc3ccccc3c2Cl)cccc1C(=O)O` reads -23.7% [at 0.0016 µM, 100% = signal doubled over neutral wells]; that for `CCOc1nc(CC(C)C)c2c(c1C#N)CC(C)(C)OC2`, -26.5%; that for `O=C(NN(Cc1ccccc1)Cc1ccccc1)c1ccccc1`, 23.7% [at 1.2 µM, 100% = signal doubled over neutral wells].
The result for `Cn1cc(C(=O)NCC(=O)Nc2ccccc2Br)cn1` reads -16.7% [at 0.135 µM, 100% = signal doubled over neutral wells]; that for `O=C(c1cc(-c2ccccc2)nc2ccccc12)N1CCCC1`, -13.5% [at 11 µM, 100% = signal doubled over neutral wells].
